Records with an inconclusive call do not appear. Active and inactive are the calls of the source. The calls were made as follows: active = hit-call score of the fitted dose curve at least 0.9, where 1 is the maximum; inconclusive = response in the unintended direction; inactive = score below 0.9.

A short description of this experiment: ATG_GAL4_TRANS: Attagene TRANS-FACTORIAL HepG2 Assay for GAL4 (Internal Marker) (AID 2282976). To be noted: HepG2 Attagene TRANS GAL4 internal marker reporter. The essentials:
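Fluorescence from capillary electrophoresis of labelled RT-PCR products quantifies reporter mRNA induction after 24 h dosing of HepG2 cells carrying transfected GAL4-UAS reporter transcription units. Vehicle DMSO serves as baseline.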
As for `Cc1cc(C)cc(C)c1`, the compound was classed as inactive.
As to `BrCC(Br)c1ccccc1` (stereo not drawn), the compound was called inactive.
Under `CCCCOC(=O)COC(=O)c1ccccc1C(=O)OCCCC` stands “inactive”; under `CC(C)[N+](=O)[O-]`, “inactive”; under `CCOP(=S)(OCC)O/N=C(\C#N)c1ccccc1`, “inactive”.
In the case of `CCCCCCCCBr` it was “inactive”.
Under `COc1nn(C(=O)NS(=O)(=O)c2ccccc2OC(F)(F)F)c(=O)n1C` stands “inactive”.
As to `C[C@H]1C(=O)O[C@@H]2CCN3CC=C(COC(=O)[C@](C)(O)[C@]1(C)O)[C@H]23`, the compound was called inactive.
Take `CN(N=O)C(N)=O`: the result was inactive.
Under `OC[C@@H](O)[C@H]1O[C@@H]2O[C@H](C(Cl)(Cl)Cl)O[C@@H]2[C@H]1O` stands “inactive”; under `OCCCCO`, “inactive”.
In the case of `CCCCCCCCCCCCCCC(Br)C(=O)O` (stereo not drawn) it was “inactive”; in that of `OC[P+](CO)(CO)CO`, “inactive”; in that of `C=CCOC(N)=O`, “inactive”.
Regarding `N#CS`, the call was inactive.
`CCC(C)(C#N)N=NC(C)(C#N)CC` (stereo not drawn): the compound was classed as inactive.
In the case of `FC(F)OCC(F)(F)C(F)(F)F` it was “inactive”.
Under `C[As+](C)(C)CC(=O)[O-]` stands “inactive”.

Values taken from PubChem BioAssay (EPA / NIEHS).
